About 3,300 (8.5%) of roughly 39,000 compounds were called active. The full list was thinned out, with actives kept by preference.
system: HepG2; test: cytotoxicity call (relative viability < 0.9); settings: 10 µM

Question: How did the cytotoxicity call turn out when `C[C@@H]1CCCCO[C@@H](CN(C)CC2CCCCC2)[C@@H](C)CN([C@@H](C)CO)C(=O)c2cc(NS(=O)(=O)c3ccc(Cl)cc3)ccc2O1` was run?
Answer: active

Question: For `C[C@@H]1CN([C@@H](C)CO)S(=O)(=O)c2ccc(C#Cc3ccccc3)cc2O[C@H]1CN(C)C(=O)CN(C)C`, which cytotoxicity call is on record?
Answer: inactive

Question: How did the cytotoxicity call turn out when `CNc1[nH]cnc(=S)c1N` was run?
Answer: inactive

Question: Which cytotoxicity call does the source give for `CCS(=O)(=O)N1C[C@]2(CN(C2)S(=O)(=O)c2cn(cn2)C)c2c(n(c3cc(ccc23)OC)C)[C@@H]1CO` here?
Answer: inactive

Question: `Cc1ccc(S(=O)(=O)Nc2ccc3c(c2)C(=O)N([C@H](C)CO)C[C@H](C)[C@@H](CN(C)C(=O)Nc2ccc(C(F)(F)F)cc2)OCCCC[C@@H](C)O3)cc1` was tested. Which cytotoxicity call did it give?
Answer: inactive

Question: Which cytotoxicity call does the source give for `C[C@@H]1CN([C@@H](C)CO)C(=O)c2cc(NC(=O)Nc3cccc4ccccc34)ccc2O[C@H]1CN(C)CC1CCCCC1` here?
Answer: inactive

Question: `O=C(C[C@@H]1CC[C@@H]2[C@H](COC[C@@H](O)CN2S(=O)(=O)c2cccc(Cl)c2)O1)NCc1ccc2c(c1)OCO2` was tested. Which cytotoxicity call did it give?
Answer: inactive

Question: How did the cytotoxicity call turn out when `C=CC1=C(C(=O)O)N2C(=O)C(NC(=O)C(=NOCC(=O)O)c3csc(N)n3)C2SC1` (configuration not stated) was run?
Answer: active

Question: Which cytotoxicity call does the source give for `Cc1noc(C)c1NC(=O)Nc1ccc2c(c1)C(=O)N([C@@H](C)CO)C[C@@H](C)[C@H](CN(C)Cc1ccc(Cl)c(Cl)c1)OCCCC[C@H](C)O2` here?
Answer: inactive

Question: How did the cytotoxicity call turn out when `C[C@@H]1CN([C@@H](C)CO)S(=O)(=O)c2ccc(C#Cc3ccncc3)cc2O[C@@H]1CN(C)S(=O)(=O)c1ccc(F)cc1` was run?
Answer: active

Question: `Cc1ccc(S(=O)(=O)Nc2ccc3c(c2)C(=O)N([C@H](C)CO)C[C@@H](C)[C@H](CN(C)Cc2ccccc2)OCCCC[C@H](C)O3)cc1` was tested. Which cytotoxicity call did it give?
Answer: active

Question: For `CCOC(=O)[C@H]1CSCCN1`, which cytotoxicity call is on record?
Answer: inactive

Question: How did the cytotoxicity call turn out when `C[C@@H]1CN([C@@H](C)CO)C(=O)c2cc(NC(=O)Cc3ccccc3)ccc2O[C@@H](C)CCCCO[C@@H]1CN(C)C(=O)NC1CCCCC1` was run?
Answer: inactive

Question: For `C[C@@H]1CN([C@H](C)CO)C(=O)c2cc(NC(=O)Nc3ccc(F)cc3)ccc2O[C@@H](C)CCCCO[C@@H]1CN(C)Cc1ccccc1`, which cytotoxicity call is on record?
Answer: inactive

Question: For `COc1ccc(S(=O)(=O)Nc2ccc3c(c2)C(=O)N([C@@H](C)CO)C[C@@H](C)[C@@H](CN(C)C(=O)Nc2cccc4ccccc24)OCCCC[C@@H](C)O3)cc1`, which cytotoxicity call is on record?
Answer: inactive

From the antibiotic and cytotoxicity screens of Wong et al. (2023)
